# Measured values taken from PubChem BioAssay AID1030 (National Center for Advancing Translational Sciences (NCATS), 2008).
# Hit rate of the full screen: of about 220,000 compounds, about 16,000 (7.3%) were called active. About 25% were inconclusive and are not listed. Calls follow the shape of the dose curve; as a rule, active = well fitted inhibition curve with a large enough effect (not every such curve was filed as active); inconclusive = small, poorly fitted or top-dose-only effect, or another doubt; inactive = no such curve, though single readings can be large or run the other way. The list comes from a sample in which actives are over-represented; it also holds similar structures and randomly drawn compounds. A call without a number means that no potency is given here.
# Target: Aldehyde dehydrogenase 1A1 (Homo sapiens) (UniProt P00352)
# Sequence (P00352 whole entry, looked up): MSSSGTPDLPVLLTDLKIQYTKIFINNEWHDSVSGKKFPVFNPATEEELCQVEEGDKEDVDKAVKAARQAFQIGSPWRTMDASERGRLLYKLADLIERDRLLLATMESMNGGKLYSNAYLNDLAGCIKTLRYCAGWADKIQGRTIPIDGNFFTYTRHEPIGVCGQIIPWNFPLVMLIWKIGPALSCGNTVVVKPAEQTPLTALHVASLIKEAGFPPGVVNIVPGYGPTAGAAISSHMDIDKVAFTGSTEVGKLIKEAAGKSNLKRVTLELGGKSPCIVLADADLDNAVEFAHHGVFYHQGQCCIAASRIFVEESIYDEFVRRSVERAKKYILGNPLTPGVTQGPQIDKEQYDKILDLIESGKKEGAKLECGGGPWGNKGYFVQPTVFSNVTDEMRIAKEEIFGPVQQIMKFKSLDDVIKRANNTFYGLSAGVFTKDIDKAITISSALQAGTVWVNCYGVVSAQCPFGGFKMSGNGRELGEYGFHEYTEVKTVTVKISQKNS
# Assay: qHTS Assay for Inhibitors of Aldehyde Dehydrogenase 1 (ALDH1A1)
# Conditions: Purified ALDH1A1, NADH fluorescence, propionaldehyde substrate; series mostly up to 75.3 µM
# Potency is read from the fitted curve at half-maximal effect.
row,SMILES,Potency
1,COc1ccc(C(=O)NCC(=O)N/N=C/c2ccc([N+](=O)[O-])s2)cc1OC,inactive
2,CCOc1cc(NC(=O)c2ccccn2)c(OCC)cc1NC(=O)c1ccc(OC)cc1,inactive
3,COc1ccccc1C(=O)Nn1c(-c2cccs2)nc2ccccc2c1=O,inactive
4,C=CCn1c(COc2ccc(F)cc2)nnc1SCC(=O)Nc1cccc(S(N)(=O)=O)c1,inactive
5,Cc1ccc(NC2=C(Cl)C(=O)OC2OC(=O)c2ccccc2C)cc1 (configuration not stated),inactive
6,CC1CCCN(C(=O)c2ccc3c(c2)C(=O)N(CCC2=CCCCC2)C3=O)C1 (configuration not stated),0.501 µM (active)
7,CC/C=C/C/C=C/C/C=C/CCCCCCCC(=O)OCC,1.12 µM (active)
8,NS(=O)(=O)c1ccc(NC(=S)NNC(=O)c2cccs2)cc1,12.6 µM (active)
9,CCC(=O)Nc1ccc(C(=O)N2CCN(C(=O)c3ccco3)CC2)cc1,inactive
10,COc1ccc(C(=O)Nc2ccc3nc(N4CCCCC4)cc(C)c3c2)cc1OC,inactive
11,Cc1cc(C)nc(NC(=O)/C=C/c2ccc(Cl)cc2)n1,inactive
12,CCOc1ccc(NC(=O)CC2NCCNC2=O)cc1 (configuration not stated),inactive
13,Cc1cc(C)n(CCNCc2c(C(=O)N3C[C@@H](C)O[C@@H](C)C3)nc3ccc(Cl)cn23)n1,inactive
14,Cn1ccc(NC(=O)Nc2ccc(Cl)cc2)n1,inactive
15,O=C(CN(Cc1ccccc1)C(=O)c1ccc2c(c1)OCCO2)NCc1ccc2c(c1)OCO2,0.631 µM (active)
16,CCOC(=O)CNC(=O)CSc1nnc(-c2cccc(OC)c2)n1CC,inactive
17,Clc1ccc(-c2ncc3ccccn23)c(Cl)c1,inactive
18,O=C(Nc1ncc2c(n1)CC(c1ccco1)CC2=O)c1ccc(Cl)cc1 (configuration not stated),10 µM (active)
19,COc1ccc(C(CC(=O)O)NC(=O)Cc2ccccc2)cc1 (configuration not stated),inactive
20,Cc1ccc(Nc2c(F)c(F)c(F)c(F)c2C(=O)O)c(C)c1,inactive
21,COCCNc1nc2nonc2nc1N(C)Cc1ccc(C)cc1,inactive
22,N#Cc1cccc(CS(=O)(=O)c2nnnn2-c2cc(C(F)(F)F)cc(C(F)(F)F)c2)c1,inactive
23,CCOc1ccc2nc(C(=O)N3CCCC(C)C3)sc2c1 (configuration not stated),14.1 µM (active)
24,COC(=O)C/C=C/[C@@H](C)[C@H](NC(=O)OCC(Cl)(Cl)Cl)c1ccccc1,inactive
25,COc1cccc(NC(=O)COC(=O)CCOc2ccccc2OC)c1,inactive
26,COc1cc(C(F)(F)F)c(C(=O)N(C)c2ccc(Cl)cc2)cn1,inactive

row,SMILES,Potency
1,CCn1cc(C(=O)NCc2ccc3c(c2)OCO3)c2cc(OC)c(OC)cc2c1=O,inactive
2,Cc1ccccc1Nc1nc(N)nc(CSc2ccccc2)n1,inactive
3,CCNc1ccc(C(=O)OCC(=O)N2c3ccccc3NC(=O)C2(C)C)cc1[N+](=O)[O-],11.2 µM (active)
4,CC1(C)CC(=O)C(C2=NC(C)(C)Cc3ccccc32)=C(O)C1,inactive
5,O=C(C1CCN(C2CCN(Cc3cccc4c3OCO4)CC2)CC1)N1CCOCC1,inactive
6,Cc1sc2nc(CC(N)=O)[nH]c(=O)c2c1-c1ccccc1,7.08 µM (active)
7,Cc1ccc(SCC(=O)c2sc(-c3ccccc3)nc2C)cc1,inactive
8,CC(C)(C)c1cnnn1-c1ccc([N+](=O)[O-])cc1,inactive
9,CN1CCC(=NNC(=O)c2ccc(N(Cc3ccc(Cl)cc3)S(C)(=O)=O)cc2)CC1,8.91 µM (active)
10,Cn1cnnc1SCC(=O)NNC(=O)COc1ccc(Br)cc1,inactive
11,O=C1CCC(=O)N1c1ccc(NCCc2ccccc2F)c([N+](=O)[O-])c1,inactive
12,COC(=O)/C(=C1\Oc2ccc(C(C)(C)C)cc2S1)C(F)(F)F,inactive
13,CSc1ccc(/C=N/N2CCN(Cc3ccccc3Cl)CC2)cc1,inactive
14,Cc1ccc(NS(=O)(=O)c2cccs2)cc1S(=O)(=O)N1CCCCCC1,inactive
15,C=CCSC1=C(C#N)C(c2cc(Br)c(O)c(OC)c2)CC(=O)N1 (configuration not stated),25.1 µM (active)
16,Cc1[nH]c2ccccc2c1-c1ccc(Cl)nn1,inactive
17,Cc1c(N=Nc2ccc(N(C)C)cc2)c(=O)n(-c2ccccc2)n1C,inactive
18,CN(CC(=O)Nc1ccc(S(=O)(=O)N2CCCC2)cc1)Cc1ccc(Cl)c(Cl)c1,20 µM (active)
19,COc1cc(C2/C(=C(\O)c3ccc4c(c3)CC(C)O4)C(=O)C(=O)N2Cc2ccco2)ccc1O (configuration not stated),inactive
20,CN1CCN(C(=O)/C(=C\c2ccc3c(c2)OCO3)NC(=O)c2cccs2)CC1,inactive
21,NC(=O)Nc1ccccc1C(=O)NCCc1ccccc1,inactive
22,Cc1ccnc(SCCn2c(Br)nc3c2c(=O)[nH]c(=O)n3C)n1,inactive
23,CCOC(=O)/C=c1\s/c(=C\c2ccc(C#N)cc2)c(=O)n1CC(=O)Nc1cccc(C)c1C,inactive
24,Cc1c(C(=O)CN2CCOCC2)[nH]c2ccccc12,15 µM (active)
25,Cc1ccccc1CCN(CC(=O)NC1CCCCC1)C(=O)c1csnn1,inactive
26,Cc1ccc(-c2csc(-c3cc(C)on3)n2)cc1,inactive

row,SMILES,Potency
1,COC(=O)C1C(=O)NCC1c1ccc(C)cc1 (configuration not stated),inactive
2,COc1ccc(N2CCN(c3ccc([N+](=O)[O-])nc3)CC2)cc1,inactive
3,COC(=O)c1cn(C(=O)c2ccc(Cl)cc2)c2ccccc12,inactive
4,COc1ccc(C(=O)NC(=S)NNC(=O)CCc2ccccc2)cc1,25.1 µM (active)
5,CN(CC(=O)NC1CCCC1)S(=O)(=O)c1cnc[nH]1,inactive
6,Clc1cccc(-c2nc(NCC3CCCO3)c3ccccc3n2)c1 (configuration not stated),inactive
7,Cc1ccccc1-c1n[nH]c(=S)n1/N=C/c1ccc(-c2ccccc2Br)o1,14.1 µM (active)
8,CC1=C(C)C(=O)OC(C(C)C2CCC3C4CC=C5CC(OC6OC(COC7OC(CO)C(O)C(O)C7O)C(O)C(O)C6O)CC(O)C5(C)C4CCC23C)C1 (configuration not stated),inactive
9,Cc1cc(O)ccc1NC1=CC(=O)CC(C)(C)C1,inactive
10,O=C(NCCc1ccccn1)c1cc(-c2ccc(Cl)cc2)nc2ccccc12,inactive
11,CCc1nnc(NC(=O)Cc2cccs2)s1,inactive
12,O=C(CSc1nc2ccccc2[nH]1)c1cccs1,inactive
13,COc1ccccc1C(=O)CSc1cccc[n+]1[O-],14.1 µM (active)
14,Cc1c(NC(=O)Nc2ccccc2)cccc1[N+](=O)[O-],inactive
15,COc1ccc(-c2nn(-c3ccccc3)cc2CN2CCCO2)c(F)c1,inactive
16,C/C(=C\C(=O)c1ccc(Br)cc1)N1CCCCC1,25.1 µM (active)
17,Cc1cc(C)c2nc(SCC(=O)N(C)C3CCS(=O)(=O)C3)cc(C)c2c1 (configuration not stated),inactive
18,CCCC(C)C(=O)NCc1ccncc1 (configuration not stated),inactive
19,COCC(C)NC(=O)CSc1nc2nn(-c3ccccc3)c(=O)c-2c2n1CCCCC2 (configuration not stated),inactive
20,CCc1ccccc1NC(=O)Cc1cn(C)c2ccccc12,inactive
21,COc1ccc(C(=O)NNC(=S)NC(=O)c2ccccc2[N+](=O)[O-])cc1,inactive
22,O=C(COC(=O)Cc1ccc(F)cc1)Nc1cc(S(=O)(=O)N2CCOCC2)ccc1N1CCCC1,inactive
23,O=C(NCCN1CCOCC1)Nc1cccc(Cl)c1,inactive
24,COc1ccc(-c2csc(Nc3ccccn3)n2)cc1,inactive
25,COc1cccc(OCCCN2CCCCCC2)c1,14.1 µM (active)
